Assay outcomes (PubChem)
sEH act = increases human soluble epoxide hydrolase activity; P34913; purified human sEH enzymatic activity, activator screen; activation, % at 2 µM; actives 0.04% (n = 91,000); in the data active means activation above about 37%
CYP2C19 act = increases human CYP2C19 enzyme activity. recombinant CYP2C19, luciferin-H EGE luminescence; active compounds read high; 0 = fully inhibited enzyme, 1 = untreated enzyme. P33261. 96,000 tested, under 10 active. activation factor at 5 µM;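 active means activation factor of at least 2 at 5 µM in the primary screen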
CYP2C9 inhib = blocks human cytochrome P450 2C9. P11712. CYP2C9 Supersomes, luciferin-H conversion, luminescence. inhibition, % at 5 µM. actives 20% (n = 96,000);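 active means blocking of liver enzyme CYP2C9 beyond about 50% at 5 µM, limit read from the data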
Target sequence (P11712 whole entry, looked up): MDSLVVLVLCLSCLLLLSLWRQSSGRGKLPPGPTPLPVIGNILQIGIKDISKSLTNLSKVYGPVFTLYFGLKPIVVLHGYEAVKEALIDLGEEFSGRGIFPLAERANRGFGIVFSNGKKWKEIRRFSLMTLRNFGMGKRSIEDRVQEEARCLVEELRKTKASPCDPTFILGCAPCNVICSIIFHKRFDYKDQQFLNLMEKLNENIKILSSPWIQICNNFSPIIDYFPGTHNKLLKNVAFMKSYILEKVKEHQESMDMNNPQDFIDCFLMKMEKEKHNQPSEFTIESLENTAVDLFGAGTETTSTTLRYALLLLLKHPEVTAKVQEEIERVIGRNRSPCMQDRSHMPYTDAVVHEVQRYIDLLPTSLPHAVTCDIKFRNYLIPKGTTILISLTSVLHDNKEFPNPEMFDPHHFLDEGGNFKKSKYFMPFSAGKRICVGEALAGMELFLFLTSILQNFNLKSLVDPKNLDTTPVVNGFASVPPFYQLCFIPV
CYP2C19 inh = inhibitors of human CYP2C19 | CYP2C19 Supersomes, luciferin-H EGE luminescence, 30 min | inhibition, % at 5 µM | actives 21% (n = 96,000) | AID 778;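 active means CYP2C19 inhibition above a set limit at 5 µM in the primary screen, cut at about 50% in these data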
sEH inhibitor = blocks human soluble epoxide hydrolase activity; inhibition, % at 2 µM; recombinant human sEH enzymatic activity assay; P34913; actives 0.34% (n = 91,000); in the data active means inhibition above about 80%
CYP2C9 activ = CYP2C9 (human) activation; recombinant CYP2C9, luciferin-H conversion, luminescence; active compounds read high; factor 1 = untreated enzyme, 0 = blocked; activation factor at 5 µM; actives 1.4% (n = 96,000);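 active means activation factor of 2 or more for CYP2C9 at a 5 µM dose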
Hits are given with their value; . = inactive; / = no result given. Only some compounds are listed: those with a hit (about 27% of all), similar ones and a draw of the others.

SMILES	sEH act	CYP2C19 act	CYP2C9 inhib	CYP2C19 inh	sEH inhibitor	CYP2C9 activ
Cc1nc2scc(-c3cccs3)c2c(=O)n1-n1cccc1	/	.	58	53	/	.
COc1cc(-c2nnn(CC#N)n2)ccc1OCc1ccccc1	/	.	76	96	/	.
COc1ccc(N(CC(=O)Nc2cccc(C)c2C)S(=O)(=O)c2c(C)n[nH]c2C)cc1	/	.	51	54	/	.
COc1ccc(CNC(=O)C(C)NC(=O)c2cc3ccccc3o2)cc1 (stereo unspecified)	.	.	76	.	.	.
COCCn1c(SCC(=O)Nc2sc(C)c(C)c2C#N)nnc1-c1ccc(OC)cc1	.	.	54	.	.	.
Cc1ccc(/C=N/n2c(C)n[nH]c2=S)o1	.	.	.	.	.	.
Cc1nn(-c2ccccc2)c(Cl)c1C(=O)NCC(=O)O	.	.	.	.	.	.
CC(C)(C)c1ccc(S(=O)(=O)n2c(CN3CCOCC3)nc3ccccc32)cc1	.	.	.	.	.	.
CCCCNC(=O)c1cc(-c2ccc(F)cc2)on1	.	/	/	/	.	/
O=C(OCc1nnc(-c2ccccc2)o1)c1ccc2c(c1)OCO2	.	.	81.2	65.4	.	.
N#Cc1nc(COc2ccc(Br)cc2)oc1N1CCN(Cc2ccccc2)CC1	.	.	56	.	.	.
Cc1cc(=O)[nH]c(SCC(=O)Nc2cccc3ccccc23)c1C#N	.	.	86	.	.	.
O=C(NCCC(=O)N1CCN(c2ncccn2)CC1)c1ccccc1Cl	.	.	54	.	.	.
COc1cc2nc(CN(C)CC(=O)Nc3ccc(N4CCOCC4)cc3)[nH]c(=O)c2cc1OC	/	.	.	.	/	.
COc1ccc(/C=N/NC(=O)c2ccc(Cn3cc([N+](=O)[O-])cn3)o2)c(OC)c1C	.	.	.	.	.	.
Cc1cc(N2CCN(C3CCCC3)CC2)n2ncc(-c3ccccc3)c2n1	/	.	76	72	/	.
COC(=O)C(NC(=O)C(C)Oc1ccccc1)C(C)C (stereo unspecified)	.	.	.	.	.	.
CC(NC(=O)c1nn(C)c(=O)c2ccccc12)c1ccc(F)cc1 (stereo unspecified)	/	.	64.4	.	/	.
CCCc1nnc2n1N=C(c1ccc(-c3cc(Cl)ccc3Cl)o1)CS2	.	/	/	/	.	/
Cn1c(=O)oc2cc(S(=O)(=O)NC3CCCc4ccccc43)ccc21 (stereo unspecified)	.	.	.	.	.	.
N#CCN1CCN(CCC(=O)Nc2ccc(OCc3ccccc3)cc2)CC1	.	.	.	.	.	.
COCC(=O)NCc1ccc2c(c1)OCO2	.	.	.	.	.	.
CC(C)Cc1cc(C(=O)Nc2cc(C(F)(F)F)ccc2Cl)no1	.	.	.	.	.	2.7
COC(=O)c1nn(C23CC4CC(CC(C4)C2)C3)c2c1C(=O)N(c1ccc(Br)cc1)C2=O	.	.	.	.	.	.
CCOc1cc(/C=N/O)cc(Br)c1OCc1ccc(Cl)cc1	.	.	.	.	.	.
SMILES	sEH act	CYP2C19 act	CYP2C9 inhib	CYP2C19 inh	sEH inhibitor	CYP2C9 activ
O=C(c1ccccc1)N1CCCC(c2nc3c(nnn3Cc3ccccc3)c(=O)[nH]2)C1 (stereo unspecified)	.	.	78	.	.	.
CCCCCOC(=O)NCC(O)c1ccccc1 (stereo unspecified)	.	.	.	.	.	.
Cc1cc(C)cc(N2C(=O)CC(N(C(=O)c3ccco3)c3cc(C)cc(C)c3)C2=O)c1 (stereo unspecified)	.	.	61.6	.	.	.
CCCCCc1nnc(NC(=O)C(=O)OCC)s1	.	.	.	.	.	.
Clc1ccc(OCc2nn3c(-c4ccccc4)nnc3s2)c(Cl)c1	.	.	.	.	.	.
CC(C)(C)NC(=O)CSc1n[nH]c(=O)n1-c1ccccc1	/	.	.	.	/	.
CCc1ccc(NC(=O)CCS(=O)(=O)c2cccc3nsnc23)cc1	.	.	85	87	.	.
CCC1=Nc2cc(C(=O)NCCCOC)ccc2Sc2ccccc21	.	.	.	54	.	.
COc1ccc(N=C2S/C(=C\c3cc(C)n(C)c3C)C(=O)N2C)cc1	.	.	55.0	50.8	.	.
CCCCCCc1nc2c(=O)[nH]c3ccccc3c2o1	/	.	.	.	/	.
CC(C)(C)c1nc2c(C#N)c(-c3ccc(Cl)cc3)ccn2n1	.	.	84	67	.	.
COc1ccc(C(C)(C)C)cc1NC(=O)c1ccoc1C	.	.	.	62	.	.
O=C(CN(CCO)c1ccccc1)NC12CC3CC(CC(C3)C1)C2	/	.	.	.	/	.
CCOc1ccc(NC(=O)CSc2nnc(-c3ccccc3)n2N)cc1	.	.	.	.	.	.
COC(=O)c1ccc(COC(=O)C23CC4CC(CC(O)(C4)C2)C3)o1	.	.	.	.	.	.
Cc1cc(NS(=O)(=O)c2ccc(CC(C)C)cc2)no1	.	.	90	72	.	.
COCCn1nnnc1C(CC(C)C)N1CCN(C(=O)c2ccco2)CC1 (stereo unspecified)	/	.	.	.	/	.
O=C(c1ccco1)N1CCN(c2ncnc3c2cnn3-c2ccccc2)CC1	.	.	.	.	.	.
COc1ccc2cc(C(c3nnnn3Cc3ccc(F)cc3)N3CCCCCC3)c(=O)[nH]c2c1 (stereo unspecified)	/	.	.	.	/	.
C=CCn1c(C#N)c(N)sc1=N	.	.	.	.	.	.
Cc1ccccc1NC(=S)NC(=O)c1cc(-c2ccccc2)nc2ccccc12	.	.	.	.	.	.
CC(NC(=O)CC1Nc2ccccc2NC1=O)c1ccccc1 (stereo unspecified)	/	.	.	.	/	.
O=C(Nc1cccc(Cl)c1)C1CCCN(S(=O)(=O)c2ccc(F)cc2)C1 (stereo unspecified)	.	.	.	.	.	.
Cn1ccnc1SCC(=O)NC1CCCCC1	.	.	.	91.9	.	.
O=C(NCc1ccccn1)c1ccc(Cl)s1	.	.	.	.	.	.
Cc1ccc(-c2nnc(-c3cccc(NC(=O)c4cccs4)c3)o2)cc1	.	.	78	55	.	.
COc1ccc(OC)c(C2=Nn3c(nnc3C3CCCCC3)SC2)c1	.	.	78	94	.	.
